The results in this text go back to PubChem BioAssay (NCI).

The nature of test [1]: NCI Yeast Anticancer Drug Screen. Data for the rad50 strain (AID 155).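 Also: 0% = growth of vehicle-only cultures of the same strain.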 To be noted: S. cerevisiae rad50 strain growth inhibition, stronger effect = higher value. In a few lines: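 Growth of the mutant yeast was measured after compound exposure and referenced to vehicle-treated cultures.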
The nature of test [2]: NCI Yeast Anticancer Drug Screen. Data for the mec2-1 strain (AID 157). To be noted: S. cerevisiae mec2-1 strain, stronger effect = higher value. In a few lines: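 Strain: mec2-1 (DNA repair/cell cycle alteration). Compound exposure, then growth measured; inhibition expressed relative to vehicle.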
Test [3] can be described thus: NCI Yeast Anticancer Drug Screen. Data for the sgs1 mgt1 strain (AID 161).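 Also: 0% = growth of cultures given vehicle only.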 To be noted: S. cerevisiae sgs1 mgt1 strain, stronger effect = higher value. In a few lines:
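Mutant yeast exposed to compound; growth scored against vehicle-only wells.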

Test [4] can be described thus: NCI Yeast Anticancer Drug Screen. Data for the cln2 rad14 strain (AID 165).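 Also: 0% = growth equal to vehicle treated cultures.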 To be noted: S. cerevisiae cln2 rad14 strain, stronger effect = higher value. In a few lines: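 Compounds are applied to the cln2 rad14 yeast strain, and growth is then compared with that of vehicle-treated cultures to give inhibition.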
The nature of test [5]: NCI Yeast Anticancer Drug Screen. Data for the bub3 strain (AID 167). To be noted: S. cerevisiae bub3 mutant strain, stronger effect = higher value. In a few lines: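 Whole-cell yeast assay. The mutant strain was incubated with compounds, and growth inhibition was determined by comparison with vehicle-treated cells.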
A short description of test [6]: NCI Yeast Anticancer Drug Screen. Data for the mlh1 rad18 strain (AID 175). To be noted: S. cerevisiae mlh1 rad18 strain growth inhibition, stronger effect = higher value. In a few lines:
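Read-out is yeast growth inhibition, calculated against vehicle-only controls. The compound was applied to a strain engineered with DNA damage repair alterations.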

Setting [7] is: at 5.0 µM (retest, dose inferred, filed as 0.5).
[8] abbreviates: at 50.0 µM (retest, dose inferred, filed as 5.0).

Compounds without any hit were thinned out: in the full panel of roughly 79,000, 15% have a hit. A number with no mark means an inactive call. Calls of active or inactive are those of the source. Rule as the data show it: active = growth inhibition above about 70%; inactive = the rest.

Take `Nc1ccc2ccccc2c1Cc1c(O)ccc2ccccc12`: the growth inhibition was 9% in test [1] (setting [7]); 96% (active) in test [1] (setting [8]); 99.2% (active) in test [1] (at 50.0 µM); 0% in test [2] (setting [7]); 98% (active) in test [2] (setting [8]); 98.8% (active) in test [2] (at 50.0 µM). Besides, the growth inhibition is 6% in test [3] (setting [7]); 98% (active) in test [3] (setting [8]); 98.9% (active) in test [3] (at 50.0 µM); 1% in test [4] (setting [7]); 88% (active) in test [4] (setting [8]); 84.5% (active) in test [4] (at 50.0 µM). Also, the growth inhibition in test [5] (setting [7]) was 0%; in test [5] (setting [8]), 63%; in test [5] (at 50.0 µM), 88.8% (active); in test [6] (setting [7]), 6%; in test [6] (setting [8]), 88% (active); in test [6] (at 50.0 µM), 95.7% (active).
With `Cc1ccc(SSCCCCCS(=O)O)cc1`, the growth inhibition in test [1] (setting [7]) was 1%; in test [1] (setting [8]), 24%; in test [1] (at 50.0 µM) it was 49.5%; in test [2] (setting [7]), 4%; in test [2] (setting [8]), 60%; in test [2] (at 50.0 µM) it was 23.1%. Also, the growth inhibition was 3% in test [3] (setting [7]); 54% in test [3] (setting [8]); 42.9% in test [3] (at 50.0 µM); -5% in test [4] (setting [7]); 34% in test [4] (setting [8]); 58% in test [4] (at 50.0 µM). Also, the growth inhibition in test [5] (setting [7]) was 10%; in test [5] (setting [8]) it was 88% (active); in test [5] (at 50.0 µM), 84.4% (active); in test [6] (setting [7]), 6%; in test [6] (setting [8]), 49%; in test [6] (at 50.0 µM), 77.5% (active).
As for `COc1cc(/C=C2/SC(=S)NC2=O)cc(OC)c1O`, the growth inhibition is -18% in test [1] (setting [7]); 29% in test [1] (setting [8]); 46.4% in test [1] (at 50.0 µM); 3% in test [2] (setting [7]); 49% in test [2] (setting [8]); 30.9% in test [2] (at 50.0 µM). Besides, the growth inhibition in test [3] (setting [7]) is 1%; in test [3] (setting [8]) it was 42%; in test [3] (at 50.0 µM), 71.4% (active); in test [4] (setting [7]), -25%; in test [4] (setting [8]), 20%; in test [4] (at 50.0 µM), -1.6%. In addition, the growth inhibition in test [5] (setting [7]) was -24%; in test [5] (setting [8]), 22%; in test [5] (at 50.0 µM), 42.6%; in test [6] (setting [7]), -1%; in test [6] (setting [8]), 19%; in test [6] (at 50.0 µM) it was 41.2%.
`Clc1cccc(N2CCN(c3c4c(nc5ccccc35)CCCCC4)CC2)c1`: the growth inhibition was 81% (active) in test [1] (setting [7]); 94% (active) in test [1] (setting [8]); 93% (active) in test [1] (at 50.0 µM); 93% (active) in test [2] (setting [7]); 99% (active) in test [2] (setting [8]); 95.5% (active) in test [2] (at 50.0 µM). For the same molecule, the growth inhibition is 87% (active) in test [3] (setting [7]); 96% (active) in test [3] (setting [8]); 95.2% (active) in test [3] (at 50.0 µM); 28% in test [4] (setting [7]); 89% (active) in test [4] (setting [8]); 93.2% (active) in test [4] (at 50.0 µM). Moreover, the growth inhibition is 73% (active) in test [5] (setting [7]); 93% (active) in test [5] (setting [8]); 92.1% (active) in test [5] (at 50.0 µM); 92% (active) in test [6] (setting [7]); 95% (active) in test [6] (setting [8]); 93.9% (active) in test [6] (at 50.0 µM).
In the case of `C[C@H](CCC(=O)O)[C@H]1CC[C@H]2[C@@H]3[C@@H](O)C[C@@H]4C[C@H](O)CC[C@]4(C)[C@H]3CC[C@]12C`, the growth inhibition in test [1] (setting [7]) was 14%; in test [1] (setting [8]), 97% (active); in test [1] (at 50.0 µM) it was 79.9% (active); in test [2] (setting [7]) it was 7%; in test [2] (setting [8]), 96% (active); in test [2] (at 50.0 µM), 99% (active). Besides, the growth inhibition in test [3] (setting [7]) was 19%; in test [3] (setting [8]), 99% (active); in test [3] (at 50.0 µM), 81.3% (active); in test [4] (setting [7]) it was -1%; in test [4] (setting [8]) it was 97% (active); in test [4] (at 50.0 µM), 76.5% (active). Further, the growth inhibition was 21% in test [5] (setting [7]); 99% (active) in test [5] (setting [8]); 98.5% (active) in test [5] (at 50.0 µM); 12% in test [6] (setting [7]); 99% (active) in test [6] (setting [8]); 88.7% (active) in test [6] (at 50.0 µM).
Take `CC(=O)OC1CCC2(C)C3CCC4(C)C(C(C)CCCC(C)C)CCC4C3CCC23OC13C` (configuration not stated): the growth inhibition in test [1] (setting [7]) was 2%; in test [1] (setting [8]), 12%; in test [1] (at 50.0 µM) it was 31.9%; in test [2] (setting [7]) it was -17%; in test [2] (setting [8]) it was 23%; in test [2] (at 50.0 µM), 6.2%. Besides, the growth inhibition in test [3] (setting [7]) is -5%; in test [3] (setting [8]), 52%; in test [3] (at 50.0 µM), 72.7% (active); in test [4] (setting [7]) it was -3%; in test [4] (setting [8]) it was 6%; in test [4] (at 50.0 µM), -19.2%. In addition, the growth inhibition in test [5] (setting [7]) was -3%; in test [5] (setting [8]), -4%; in test [5] (at 50.0 µM), -8.05%; in test [6] (setting [7]) it was 24%; in test [6] (setting [8]), 59%; in test [6] (at 50.0 µM) it was 35.7%.
In the case of `S=C(N/N=C(/c1ccccc1)c1ccccn1)Nc1cccc(Cl)c1`, the growth inhibition in test [1] (setting [7]) was 48%; in test [1] (setting [8]), 88% (active); in test [1] (at 50.0 µM), 2.05%; in test [2] (setting [7]), 32%; in test [2] (setting [8]), 91% (active); in test [2] (at 50.0 µM) it was 3.3%. Further, the growth inhibition in test [3] (setting [7]) is 24%; in test [3] (setting [8]), 88% (active); in test [3] (at 50.0 µM), 41.6%; in test [4] (setting [7]), 25%; in test [4] (setting [8]) it was 88% (active); in test [4] (at 50.0 µM), 17.6%. Moreover, the growth inhibition in test [5] (setting [7]) is 40%; in test [5] (setting [8]), 85% (active); in test [5] (at 50.0 µM), 20.1%; in test [6] (setting [7]), 36%; in test [6] (setting [8]), 89% (active); in test [6] (at 50.0 µM) it was 26.1%.
Turning to `COc1cc2c(c(OC)c1OC)-c1ccc(SC)c(=O)cc1[C@@H](NC1OC(COC(C)=O)C(OC(C)=O)C(OC(C)=O)C1OC(C)=O)CC2` (some centres not stated), the growth inhibition was 0% in test [1] (setting [7]); -3% in test [1] (setting [8]); -1.6% in test [1] (at 50.0 µM); -1% in test [2] (setting [7]); -3% in test [2] (setting [8]); 2.55% in test [2] (at 50.0 µM). Also, the growth inhibition was 1% in test [3] (setting [7]); 5% in test [3] (setting [8]); 9.45% in test [3] (at 50.0 µM); 3% in test [4] (setting [7]); -14% in test [4] (setting [8]); 74.2% (active) in test [4] (at 50.0 µM). Further, the growth inhibition in test [5] (setting [7]) is 0%; in test [5] (setting [8]), -7%; in test [5] (at 50.0 µM), 0.9%; in test [6] (setting [7]), 0%; in test [6] (setting [8]), -3%; in test [6] (at 50.0 µM) it was 7.15%.
Consider `CC(C(=O)O)c1cn(Cc2ccccc2)c2ccccc12` (configuration not stated), for which the growth inhibition was -2% in test [1] (setting [7]); 61% in test [1] (setting [8]); 4.65% in test [1] (at 50.0 µM); 6% in test [2] (setting [7]); 58% in test [2] (setting [8]); 43.2% in test [2] (at 50.0 µM). For the same molecule, the growth inhibition was -28% in test [3] (setting [7]); 36% in test [3] (setting [8]); 31.4% in test [3] (at 50.0 µM); 6% in test [4] (setting [7]); 85% (active) in test [4] (setting [8]); -8.85% in test [4] (at 50.0 µM). The growth inhibition is 21% in test [5] (setting [7]); 80% (active) in test [5] (setting [8]); -43.8% in test [5] (at 50.0 µM); 6% in test [6] (setting [7]); 34% in test [6] (setting [8]); 38.9% in test [6] (at 50.0 µM).
